High-throughput results: PubChem, National Center for Advancing Translational Sciences (NCATS)
Hits are enriched below; roughly 2.8% of the tested compounds scored in any of these assays.
GLP1R cytotox = cytotoxicity in counter-screen for GLP-1R inverse agonists; Potency, µM (series often up to 38.3 µM), hits mostly inhibitors; AID 624418; HEK293 cAMP-luciferase reporter cells, luminescence, 24 h; hit rate 0.13% among 410,000;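 further: loss of luciferase light is scored as toxicity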
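MLSMR compounds, 24 hr on cells at 37 deg C/5% CO2; luminescence after luciferase reagent (12 min RT). Inhibition counted as the undesired cytotoxic outcome.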
GLP-1R agonist = GLP-1 receptor (human) agonism | HEK293 GLP-1R CRE-luciferase, luminescence, 4-6 h; cells express a hypersensitive GLP-1R form | Potency, µM (titrated, usually from 45.6 µM), usual class: activators | AID 624172 | hit rate 0.007% among 380,000
Target sequence (P43220 whole entry, looked up): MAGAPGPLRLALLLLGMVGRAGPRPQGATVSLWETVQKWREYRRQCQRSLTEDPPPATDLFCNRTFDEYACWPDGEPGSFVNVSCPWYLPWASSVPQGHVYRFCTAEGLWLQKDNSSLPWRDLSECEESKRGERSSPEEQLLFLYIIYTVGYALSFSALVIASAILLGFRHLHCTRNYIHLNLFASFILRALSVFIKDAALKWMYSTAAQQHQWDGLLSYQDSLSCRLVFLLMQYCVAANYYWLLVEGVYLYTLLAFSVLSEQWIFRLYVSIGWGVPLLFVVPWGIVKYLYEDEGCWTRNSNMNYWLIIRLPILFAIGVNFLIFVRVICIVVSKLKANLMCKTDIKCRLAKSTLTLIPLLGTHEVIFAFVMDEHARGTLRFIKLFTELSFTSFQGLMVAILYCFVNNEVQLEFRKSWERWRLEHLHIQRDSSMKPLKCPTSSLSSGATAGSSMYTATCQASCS
Mito fusion act = blocks mitochondrial division or promotes mitochondrial fusion. S. cerevisiae fusion-defective mutant growth rescue, CellTiterGlo 48 h. Potency, µM (highest dose often 46.1 µM), hits mostly activators. hit rate 0.23% among 320,000; further: nearly all actives have a fitted effect of over 45% in size
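Read-out: ATP-based luminescence (CellTiterGlo, 10 min ambient) reporting growth of fusion-defective ts yeast after 48 hours at 37C on glycerol/ethanol YPEG medium in the presence of compound.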
GLP-1R inv ag = GLP-1 receptor (human) inverse agonism. P43220. HEK293 GLP-1R CRE-luciferase, luminescence, 24 h; GLP-1R form is constitutively active. Potency, µM (doses to about 38.3 µM), most hits filed as inhibitors. hit rate 1.6% among 410,000. AID 624417; further: nearly all actives have a fitted effect of over 55% in size
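Cells are plated, allowed 12 hours at 37 deg C, then treated with compounds for 24 hr before luciferase detection reagent is added and luminescence is read after 12 min at room temperature. The HEK293 line carries constitutively active GLP-1R with a cAMP-responsive reporter.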
BRCA1 expr up = activators of BRCA1 expression; MCF7-BRCA1-FFLuc reporter, luminescence, 48 h; response scale: scaled: vehicle 0%, 10 µM genistein 100%; Potency, µM (highest dose often 46.1 µM), most hits filed as activators; hit rate 1.1% among 380,000; AID 624202; further: nearly all actives have a fitted effect of over 80% in size
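Using MCF7 cells harboring a BRCA1 firefly luciferase reporter, plated 2 h before compound pinning, the screen measured luminescence after 48 h incubation. Responses were normalized to DMSO and 10 microM genistein, then fitted for concentration-effect.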
Each line names hits and unclear results; the compound was inactive in the other large screens; ! = not confirmed by another sample. The call rests on the fitted dose curve; in most records, active means well fitted curve in the direction sought with a large enough effect; inconclusive means small, poorly fitted or top-dose-only effect, or another doubt; inactive means no such curve, though single readings can be large; an effect the other way counts as inactive or inconclusive.

COc1cc(SC)ccc1C(=O)NC1CCCCC1	GLP-1R agonist inconclusive, Mito fusion act 32µM, BRCA1 expr up inconclusive
CCCCCn1cnc2c(sc3nc4c(cc32)CSC(C)(C)C4)c1=O	GLP-1R inv ag inconclusive, BRCA1 expr up 2.2µM
Cc1ccc(-c2cnco2)cc1	none
CCCCN(C)C(=O)C1CCC(CNS(=O)(=O)c2ccc(Cl)cc2)CC1 (centres undefined)	GLP-1R inv ag inconclusive (no result: GLP-1R agonist, Mito fusion act, BRCA1 expr up)
N#CCCn1cc(/C=C2\NC(=S)N(c3ccccc3)C2=O)c(-c2ccc(-c3ccccc3)cc2)n1	GLP-1R inv ag 7.9µM
COc1cccc(C(=O)NCC2(c3ccccc3)CCCC2)c1OC	GLP-1R inv ag 7.08µM
O=C(CC1CCCC1)Nc1nc2ccccc2[nH]1	GLP-1R inv ag inconclusive, BRCA1 expr up 3.2µM
COC(=O)c1cnc(NC(=O)C2(C)CCCN(C(C)=O)C2)s1 (centres undefined)	none (no result: Mito fusion act)
COc1ccc(-n2c3c(cc(C(=O)NNc4ccccc4)c2=O)C(=O)CC(C)(C)C3)cc1	GLP-1R inv ag 1µM
CSCc1ccc(C(=O)Nc2ccc(C(N)=O)cc2)cc1	BRCA1 expr up 5.6µM
Cc1ccc(CCNC(=O)NCc2noc3ccc(C)cc23)cc1	none (no result: GLP-1R agonist, Mito fusion act, BRCA1 expr up)
CCOC(=O)c1ccc(CN2CCCC(C)(C(=O)NCCOC)C2)cc1 (centres undefined)	none (no result: Mito fusion act)
Cc1cc(C)cc(C(O)c2ncc(-c3ccc(Cl)cc3)[nH]2)c1 (centres undefined)	GLP-1R inv ag 12.6µM (no result: Mito fusion act)
Cc1nc(SCC(=O)N2CCNC2=O)c2ccccc2n1	none (no result: Mito fusion act)
COc1cccc(NC(=O)c2ccc(NC(=O)C(C)C)cc2)c1	BRCA1 expr up 10µM
CC(C)Oc1ccc(Br)cc1/C=N\NC(N)=S	GLP1R cytotox 2.5µM, GLP-1R inv ag 3.2µM
CCOC(=O)C1=C(C)NC(C)=C(C(=O)OCC)C1c1cccs1	none
Cc1ccc(NC(=O)CN(C)S(=O)(=O)c2ccc3c(c2)c(=O)n(C)c(=O)n3C)cc1	none
CCOC(=O)c1ccc(NC(=O)CN(c2ccc(C)cc2)S(=O)(=O)c2c(C)n[nH]c2C)cc1	GLP-1R inv ag inconclusive
Cc1cc(C)cc(NC(=O)Nc2ccc(-n3ccc(C(F)(F)F)n3)cc2)c1	GLP1R cytotox inconclusive, GLP-1R inv ag 2.2µM
C[C@H](CO)N1C[C@H](C)[C@@H](CN(C)CC2CCCCC2)Oc2ccc(NS(C)(=O)=O)cc2C1=O	GLP1R cytotox inconclusive (no result: Mito fusion act)
CN1CCN(C2CN(C3CCCCC3)S(=O)(=O)C2)CC1 (centres undefined)	none (no result: Mito fusion act)
C[C@H](O)[C@@H]1CN2CCc3c([nH]c4ccccc34)[C@@H]2C[C@@H]1N(C)C(=O)Nc1cc(Cl)cc(Cl)c1	GLP-1R inv ag inconclusive (no result: Mito fusion act)
O=C(Nc1ccc2c(c1)oc1ccccc12)c1ccncc1	GLP-1R inv ag inconclusive
COc1ccccc1CNC(=O)c1ccc(N2CCCC2)c(NC(=O)NCc2ccc(C)cc2)c1	none (no result: GLP-1R agonist, Mito fusion act, BRCA1 expr up)
COc1ccc2c(CN(C)Cc3ccccc3)cc(=O)oc2c1	GLP-1R agonist inconclusive, BRCA1 expr up 5µM (no result: Mito fusion act)
COc1ccccc1NS(=O)(=O)c1ccc2oc(SCc3ccc(F)cc3)nc2c1	GLP-1R inv ag inconclusive
Cc1ccccc1NC(=O)c1cn(-c2ccccc2)nc1-c1ccccc1	GLP-1R inv ag 10µM
COc1cccc(CN2CCC(N(CCc3ccccc3)Cc3ccccc3)CC2)c1OC	GLP-1R inv ag 10µM
CCn1ncc(Br)c1C(=O)Nc1ccn(C23CC4CC(CC(C4)C2)C3)n1	GLP-1R inv ag 7.9µM
CCN(CC)C(=O)C1CC(c2ccc(OC)cc2)=NO1 (centres undefined)	BRCA1 expr up 10µM
CC(Oc1ccc(Br)cc1)C(=O)Nc1ccc(S(=O)(=O)N(C)C2CCN(C)CC2)cc1 (centres undefined)	GLP-1R inv ag 2.8µM
CC(C)N(Cc1ccccc1)C(=O)CN1C(=O)COc2ccc(S(=O)(=O)N3CCCCCC3)cc21	GLP-1R inv ag 7.9µM
CC(C)CCNC(=O)C(c1ccco1)N(Cc1ccc(F)cc1)C(=O)c1snc(C(N)=O)c1N (centres undefined)	GLP-1R inv ag 3.5µM
CSc1nc2ccc(NC(=O)c3cccs3)cc2s1	GLP-1R inv ag inconclusive, BRCA1 expr up 4.47µM (no result: Mito fusion act)
c1ccc(-c2cc3nc(NCc4cccs4)ccn3n2)cc1	GLP-1R inv ag inconclusive (no result: Mito fusion act)
COc1cc(NC(=O)C2CCN(S(=O)(=O)c3cccs3)CC2)cc(OC)c1	GLP-1R inv ag inconclusive
O=C(CCl)Nc1cccc(-c2cnc3ccccc3n2)c1	GLP1R cytotox inconclusive, GLP-1R inv ag 8.9µM
C=CCOc1ccccc1CN1CCC(C(=O)Nc2cccc(-c3ccn[nH]3)c2)CC1	GLP1R cytotox inconclusive, GLP-1R inv ag 7.94µM
CC(=O)Nc1ccc(C(=O)OCc2ccccc2Br)cc1	none
Clc1ccc(/C=N/NC(=Nc2ccccc2)c2ccccn2)c(Cl)c1	GLP1R cytotox 10µM
O=C(Nc1nc(-c2ccccc2)c(-c2ccccc2)s1)c1ccc(S(=O)(=O)N2CCCC2)cc1	none
O=C1C2=C(Nc3ccccc3SC2c2ccco2)c2ccccc21 (centres undefined)	GLP1R cytotox inconclusive, GLP-1R inv ag inconclusive
OC1CCCN(Cc2ccc3ccc4cccc5ccc2c3c45)C1 (centres undefined)	none
Cc1ccc(NC(=O)c2ccc(NC(=O)c3ccccc3)cc2)cc1C	GLP1R cytotox inconclusive, GLP-1R inv ag inconclusive
CCOC(=O)C1C(C(C)=O)=C(c2ccccc2)c2ccccc2N1S(=O)(=O)C(F)(F)F (centres undefined)	none (no result: Mito fusion act)
CCOC(=O)c1ccc(NC(=O)C2=C(C)C(=O)OC23CCN(C(C)=O)CC3)cc1	none (no result: GLP-1R agonist, Mito fusion act, BRCA1 expr up)
Nc1nc(Cl)nc2c1ncn2C1CC(O)C(CO)O1 (centres undefined)	GLP-1R inv ag 5.6µM
Cc1ccc(Nc2cc(C)nc3ccccc23)c(C)c1	GLP-1R inv ag 10µM (no result: Mito fusion act)
COc1ccccc1N(CC(=O)Nc1ccccc1C(F)(F)F)S(=O)(=O)c1ccc(C)cc1	GLP-1R inv ag inconclusive (no result: Mito fusion act)
COc1ccc(CC(=O)NNC(=O)COc2ccc(F)cc2)cc1S(=O)(=O)N1CCOCC1	none (no result: Mito fusion act)
O=c1ccc(N=Nc2ccccc2)ccc1O	GLP1R cytotox 11µM, GLP-1R inv ag inconclusive
Nn1c(COc2ccc(Cl)cc2)nc2ccccc2c1=O	BRCA1 expr up 5.62µM
COc1cccc(C(=O)Nc2ccc(NC(=O)C(C)(C)C)cn2)c1	GLP-1R inv ag 12.6µM
CCN(CC)C(=O)c1ccc(COc2ccccc2Br)o1	GLP-1R inv ag inconclusive, BRCA1 expr up 7.1µM
CCOC(=O)c1ccc(NC(=O)COC(=O)c2cn(CC)c3nc(C)ccc3c2=O)cc1	none (no result: Mito fusion act)
Cc1ccc(/C(C#N)=C\c2cn(C)c3ccccc23)cc1	none (no result: GLP1R cytotox, GLP-1R agonist, GLP-1R inv ag, BRCA1 expr up)
Cc1ccc(-c2csc(NC(=O)CN3CC(C)OC(C)C3)n2)cc1 (centres undefined)	GLP-1R inv ag inconclusive
NC(N)=N/N=C/c1ccc(OCc2ccccc2Cl)cc1	GLP1R cytotox inconclusive, GLP-1R inv ag 11.2µM
CC(=NCCc1c(C)[nH]c2ccc(C)cc12)C1=C(O)CC(c2ccccc2)CC1=O (centres undefined)	GLP1R cytotox inconclusive, Mito fusion act inconclusive, GLP-1R inv ag 3.5µM
